Where “and” joins values, the source holds several entries; their conditions need not be identical. Equal values may be shown once. In all, about 360,000 compounds went through this assay and about 7,300 (2%) were called active. Only a selection was taken, and actives are over-represented in it overall. Unmarked numbers belong to inactive results. No stated cut-off is given here; in the data, active means inhibition above about 50%; inactive means the rest.
Experiment: blockers of TWEAK-induced Fn14 reporter activity – luciferase reporter cells, uHTS, primary screen (AID 1159606)
Conditions: TWEAK-stimulated Fn14 reporter cells, luciferase luminescence, 8 h; at 10 µM; hits give high values

Structure (SMILES) | inhibition
CCOc1ccc(NCCC(=O)c2ccc3c(c2)OCO3)cc1 | -3.49%
O=c1c2ccccc2c(-c2ccc(F)cc2)nn1-c1ccc(C(F)(F)F)cc1 | -4.84%
COc1ccccc1OCc1nc2ccccc2s1 | 72.9% (active)
N/C(Cc1ccc([N+](=O)[O-])cc1)=N\OC(=O)COc1ccc2ccccc2c1 | -1.78%
CCN1C(=O)N[C@@H](c2ccccc2)[C@H](C(C)=O)[C@H]1C | -0.1%
O=c1cc(CO)oc(C(Nc2cccc(C(F)(F)F)c2)c2ccccn2)c1O (stereo unspecified) | -5.67%
CSc1ncnc2c1ncn2CCCNCC1CCCCC1 | -1.18%
CC(C)c1ccc2c(c1)c(SC(C)(C)C)c(CC(C)(C)C(=O)O)n2Cc1ccc(Cl)cc1 | 79.3% (active)
C=CCN(CC=C)C(=O)CN1C(=O)c2ccccc2C1=O | 15.1%
C#Cc1ccc([C@@H]2C=C(C(=O)O)O[C@H](OCCCCO)C2)cc1 | -4.22%
CCCOc1ccc(F)cc1-c1cc(C(=O)NCc2ccc(F)cc2)[nH]n1 | 24.1%
COC(=O)N(C)C[C@@H]1OCc2cnnn2CCCC(=O)N([C@@H](C)CO)C[C@@H]1C | 19.1%
O=C(NC(=O)c1ccccc1)Nc1ccccc1O | 50.8% (active)
CCc1nc2cccnc2n1-c1ccc(C(=O)O)cc1 | 2.68%
COc1cccc2sc(N(CCCN(C)C)C(=O)CCS(=O)(=O)c3ccccc3)nc12 | 77.6% (active)
N#Cc1ccccc1Sc1ccccc1C(=O)OCC(=O)NC1CCCCC1 | 1.09%
CC12CCC(=O)C=C1CCC1C2C(O)CC2(C)C1CCC2(O)C(O)CO (stereo unspecified) | 8.15%
CC1=CC=CC2=N/C(=N\S(=O)(=O)c3ccc(F)cc3F)c3ccccc3CN12 | -4.26%
O=C(Nc1cccc(S(=O)(=O)N2CCCCC2)c1)c1cncc(Br)c1 | 20.6%

Structure (SMILES) | inhibition
Cc1c(Cl)c([N+](=O)[O-])nn1CC(=O)NCCCN1CCOCC1 | 55.9% (active)
COC(c1ccccc1)(c1ccccc1)C(Oc1nc(C)cc(C)n1)C(=O)O (stereo unspecified) | 1.41%
CN1CCN(C(=O)CCc2ncc(C(F)(F)F)cc2Cl)CC1 | -4.72%
O=C(Cc1ccc(Cl)cc1)NCc1nc(-c2ccccc2)no1 | -18%
O=S(=O)(NCc1ccccc1Cl)c1cnc[nH]1 | -2.25%
O=C(NCc1ccccc1Cl)c1csc([C@@H]2O[C@H](CO)[C@@H](O)[C@H]2O)n1 | -0.12%
Cc1nc(Nc2ccccc2F)c2nnn(Cc3ccccc3Cl)c2n1 | 20%
Cc1ccc2cc(C)c(N3CCN(c4ccc(F)cc4)CC3)nc2c1 | 8.39%
Nc1ccccc1/C=N\N=C/c1ccccc1N | -29.4%
CCOc1ccc(NC(=O)CN(C)CC(=O)Nc2cccc(Cl)c2C)cc1OCC | 5.07%
Nc1nc(SCC(=O)Nc2cc(C(F)(F)F)ccc2Cl)[nH]c(=O)c1NC(=O)c1ccco1 | 10%
Cc1ccc(S(=O)(=O)n2oc(=O)c(C3CCCCC3)c2N)cc1 | 2.92%
O=C(Nc1ccc2c(c1)OCCO2)c1ccc(Cl)c(S(=O)(=O)N2CCCCC2)c1 | 56.7% (active)
Cc1ccc(F)c(S(=O)(=O)NC(=O)C2(C)CCN2C(=O)c2ccco2)c1 (stereo unspecified) | 4.06%
Oc1c(Cl)cc(Cl)c(Cl)c1Cc1c(O)c(Cl)cc(Cl)c1Cl | 64% (active)
O=C(O)CC(Cn1cnnn1)c1ccccc1 (stereo unspecified) | 0.41%
C(=C\c1ccccc1)/CSc1nnc(-c2cccnc2)n1Cc1ccco1 | -6.4%
COc1ccc(CNC(=O)C[C@H]2C[C@H](C(=O)N3CCOCC3)[C@@]3(CCC4CCCC4)c4[nH]c5ccc(Cl)cc5c4CCN3C2=O)cc1OC | 60.6% (active)
CSc1ccccc1NC(=O)COC(=O)CCCOc1ccc(C)cc1 | -5.19%

Structure (SMILES) | inhibition
CCOC(=O)c1c(C)[nH]c(C)c1S(=O)(=O)NCCCc1ccco1 | -7.27%
CC1(C)CC(=O)C2=C(C1)N=C1SCCC(=O)N1C2c1ccc(C(F)(F)F)cc1 (stereo unspecified) | 1.88%
CCCCCn1nnnc1C1c2ccccc2C(=O)N1Cc1ccco1 (stereo unspecified) | 16.5%
CC(C)n1cnc2c(Nc3cccc(Cl)c3)nc(N(CCO)CCCO)nc21 | 54.7% (active)
COC(=O)[C@H]1[C@H]2C[C@H]3c4[nH]c5ccccc5c4CCN3C[C@@H]2CC[C@@H]1O | 27.2% and 5.66%
O=C1NC(O)CCN1C1CC(O)C(CO)O1 (stereo unspecified) | 2.05%
Cn1c(SCC(=O)Nc2ccc(N3CCOCC3)cc2)nnc1C(F)(F)F | -2.56%
CS(=O)(=O)N(C(=O)NC(=O)NC1CCS(=O)(=O)C1)C1CCCCC1 (stereo unspecified) | 13.7%
O=C(NCc1ccc(F)cc1)C1CCN(C(=O)Nc2ccc(F)cc2)CC1 | 31.5%
Cc1c(Cl)c([N+](=O)[O-])nn1CC(=O)NCC1CCCO1 (stereo unspecified) | 12.8%
CCN(CC)S(=O)(=O)c1ccc(C(=O)N2CCN(C3=NS(=O)(=O)c4ccccc43)CC2)cc1 | -0.95%
CCOC(=O)[C@]12CCC=C1N(Cc1ccco1)C(=O)[C@H](CC(=O)NCc1cccc(C(F)(F)F)c1)C2 | 11.1%
CCOc1ccc(-c2c(C)n([O-])c3c([n+]2=O)CCCC3)cc1 | -15.2%
COc1cccc(-c2nc3cc(C)ccc3o2)c1 | 51.2% (active)
CC(C)CN(C(=O)CSc1ncnc2sccc12)C1CCS(=O)(=O)C1 (stereo unspecified) | 4.56%
O=C(Nc1ccccc1Cl)/C(Cl)=C(\Cl)S(=O)c1ccccc1 (stereo unspecified) | 105% (active)
O=C(NC(=S)Nc1ccccc1C(=O)O)c1ccc(-c2ccc(Br)cc2)o1 | 47.2%
COc1ccc(NC(=O)CC2C(=O)NC3CCCCC3N2C(=O)c2ccc(F)cc2)cc1 (stereo unspecified) | 3.34%
